Data taken from PubChem BioAssay (Tox21).
Inconclusive results are not listed. The source made the active and inactive calls. Unless noted, the call rests on the fitted dose curve; in most records, active means well fitted curve in the direction sought with a large enough effect in the repeat runs; inconclusive means weak or mixed curves; inactive means no such curve, though single readings can be large; an effect the other way counts as inactive or inconclusive.

What was measured:
[1] = biological target: Retinoic acid receptor RXR-alpha (Homo sapiens) (UniProt P19793); experiment: qHTS assay to identify small molecule agonists of the RXR signaling pathway (AID 1159527; calls by dose curve; further: nearly all actives have a fitted effect of over 35% in size; further: potency means the concentration at half of the fitted maximal effect)
Sequence of Retinoic acid receptor RXR-alpha (Homo sapiens) (P19793 whole entry, looked up): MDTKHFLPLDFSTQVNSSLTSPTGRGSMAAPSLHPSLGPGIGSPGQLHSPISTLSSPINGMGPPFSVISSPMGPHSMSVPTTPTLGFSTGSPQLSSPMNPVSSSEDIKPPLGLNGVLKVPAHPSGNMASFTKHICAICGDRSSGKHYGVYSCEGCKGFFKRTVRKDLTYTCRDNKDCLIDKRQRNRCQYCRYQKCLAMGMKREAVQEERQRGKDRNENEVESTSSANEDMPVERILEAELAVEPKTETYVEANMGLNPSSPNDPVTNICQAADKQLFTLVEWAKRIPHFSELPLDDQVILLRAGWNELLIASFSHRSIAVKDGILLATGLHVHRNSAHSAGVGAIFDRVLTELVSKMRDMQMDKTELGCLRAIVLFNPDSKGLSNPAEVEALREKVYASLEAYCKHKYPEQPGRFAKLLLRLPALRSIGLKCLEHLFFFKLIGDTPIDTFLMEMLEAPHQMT
In short: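 Reporter activation is measured as beta-lactamase activity via FRET substrate cleavage (emission 460/530 nm) in HEK 293T cells expressing an RXR-alpha-driven bla construct, following 16 hr compound exposure at 37 C.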

[2] = qHTS assay to identify small molecule agonists of the RXR signaling pathway - cell viability counter screen (AID 1159529); further: series mostly up to about 77 µM; nearly all actives have a fitted effect of over 50% in size
In short: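 Tox21 10K compounds were tested for cytotoxicity against GeneBLAzer RXR-alpha HEK 293T cells grown in 2% charcoal-stripped FBS. Exposure lasted 16 hr at 37 C, 5% CO2; viability read by CellTiter-Glo luminescence.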

[3] = qHTS assay to identify small molecule antagonists of the retinoid acid receptor (RAR) signaling pathway - cell viability counter screen (AID 1159551); further: nearly all actives have a fitted effect of over 35% in size
In short: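 Viability of C3RL4 cells is quantified from ATP by luminescence after 6 h treatment at 37 C with compounds and 1 uM retinol.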

[4] = qHTS assay to identify small molecule antagonists of the estrogen related receptor (ERR) signaling pathway from Tox21 library - cell viability counter screen (AID 1224834); further: nearly all actives have a fitted effect of over 30% in size
In short: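 In this quantitative HTS format, ERR cells receive compounds in DMSO and are incubated for 17.5 h at 37 C. Live-cell protease activity is then detected with CellTiter-Fluor.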

[5] = biological target: Luciferin 4-monooxygenase (Photinus pyralis) (UniProt P08659); experiment: qHTS assay to identify small molecule inhibitors of firefly luciferase (AID 1224835); further: nearly all actives have a fitted effect of over 25% in size; further: potency means the concentration at half of the fitted maximal effect; on activity change, negative = inhibition: series mostly up to about 120 µM
Sequence of Luciferin 4-monooxygenase (Photinus pyralis) (P08659 whole entry, looked up): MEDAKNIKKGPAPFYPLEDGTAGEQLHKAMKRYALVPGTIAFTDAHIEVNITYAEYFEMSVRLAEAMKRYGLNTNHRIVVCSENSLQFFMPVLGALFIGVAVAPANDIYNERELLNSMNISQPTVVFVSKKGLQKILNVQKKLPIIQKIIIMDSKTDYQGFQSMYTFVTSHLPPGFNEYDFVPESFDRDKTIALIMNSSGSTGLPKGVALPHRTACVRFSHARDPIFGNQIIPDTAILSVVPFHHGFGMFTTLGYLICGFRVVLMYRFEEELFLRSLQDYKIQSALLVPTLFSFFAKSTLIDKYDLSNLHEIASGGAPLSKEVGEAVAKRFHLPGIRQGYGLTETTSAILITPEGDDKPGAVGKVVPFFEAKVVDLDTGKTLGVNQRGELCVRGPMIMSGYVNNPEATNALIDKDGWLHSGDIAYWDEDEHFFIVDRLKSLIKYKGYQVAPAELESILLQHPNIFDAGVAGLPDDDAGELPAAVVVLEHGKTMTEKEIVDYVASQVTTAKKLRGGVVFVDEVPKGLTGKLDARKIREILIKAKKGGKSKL
In short: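 Quantitative HTS format; KM concentrations of both substrates. Purified P. pyralis FLuc activity quantified from luminescence images.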

[6] = qHTS assay to identify small molecule agonists of the constitutive androstane receptor (CAR) signaling pathway - cell viability counter screen (AID 1224836); further: series mostly up to about 92 µM; nearly all actives have a fitted effect of over 45% in size
In short: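 Fluorescence from CellTiter-Fluor indicates live cells after 23 h exposure. The human hepatoma line expresses hCAR and a CYP2B6-2.2kb reporter. Incubation medium contains 0.75 uM PK11195 (final).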

[7] = qHTS assay to identify small molecule antagonists of the constitutive androstane receptor (CAR) signaling pathway - cell viability counter screen (AID 1224837); further: series mostly up to about 92 µM; nearly all actives have a fitted effect of over 45% in size
In short: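 In quantitative HTS format, compounds at 15 concentrations were applied to HepG2 cells double-transfected with hCAR and CYP2B6-2.2kb under 50 nM CITCO stimulation; live-cell protease activity was read after 23 hr via CellTiter-Fluor.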

[8] = qHTS assay to identify small molecule antagonists of the estrogen related receptor signaling pathway with the pleiotropic PPARgamma coactivator (PGC) from Tox21 10K library - cell viability counter screen (AID 1224840; active means well fitted cell-killing curve with a large enough effect in the repeat runs, not every such curve was filed as active; further: nearly all actives have a fitted effect of over 40% in size)
In short: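 Viability counter screen, PGC/ERR cells: 17.5 h compound exposure at 37 C, CellTiter-Fluor fluorescence endpoint.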

[9] = biological target: Nuclear receptor subfamily 1 group I member 3 (Homo sapiens) (UniProt Q14994); experiment: qHTS assay to identify small molecule antagonists of the constitutive androstane receptor (CAR) signaling pathway (AID 1224838); further: nearly all actives have a fitted effect of over 40% in size
Sequence of Nuclear receptor subfamily 1 group I member 3 (Homo sapiens) (Q14994 whole entry, looked up): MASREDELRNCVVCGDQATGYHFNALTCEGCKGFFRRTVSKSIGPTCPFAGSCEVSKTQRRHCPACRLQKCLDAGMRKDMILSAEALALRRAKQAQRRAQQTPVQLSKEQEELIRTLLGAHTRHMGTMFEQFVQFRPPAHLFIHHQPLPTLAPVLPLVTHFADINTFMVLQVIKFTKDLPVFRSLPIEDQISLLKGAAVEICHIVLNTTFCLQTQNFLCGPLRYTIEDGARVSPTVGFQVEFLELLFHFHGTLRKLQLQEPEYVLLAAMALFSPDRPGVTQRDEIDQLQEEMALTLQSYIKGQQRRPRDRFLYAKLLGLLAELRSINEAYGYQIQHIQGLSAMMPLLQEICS
In short: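 CITCO-stimulated (50 nM final) HepG2 cells stably transfected with hCAR and CYP2B6-2.2kb luciferase were exposed to compounds at 15 concentrations for 24 h at 37 C/5% CO2. A luciferase reagent was added and luminescence recorded after 30 min.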

[10] = biological target: Nuclear receptor subfamily 1 group I member 3 (Homo sapiens) (UniProt Q14994); experiment: qHTS assay to identify small molecule agonists of the constitutive androstane receptor (CAR) signaling pathway (AID 1224839);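 further: HepG2 cells stably carrying human CAR and a CYP2B6 luciferase reporter; series mostly up to about 92 µM; nearly all actives have a fitted effect of over 15% in size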
In short: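 Stable hCAR/CYP2B6-2.2kb HepG2 line in DMEM with 10% FBS; compounds (15 concentrations) and 0.75 uM PK11195 final, 24 h at 37 C/5% CO2, then ONE-Glo luminescence after 30 min.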

[11] = qHTS assay to identify small molecule antagonists of the retinoic acid receptor (RAR) signaling pathway (AID 1159552; further: nearly all actives have a fitted effect of over 50% in size)
In short: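 Overnight-plated C3RL4 reporter cells get compound, then retinol to 1 uM final; plates sit 6 hr at 37 C, 5% CO2. A luciferase reagent is added and light output recorded after 30 min at room temperature.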

[12] = qHTS assay to identify small molecule agonists of the retinoic acid receptor (RAR) signaling pathway (AID 1159553)
In short: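 Compounds dissolved in DMSO were pinned onto C3RL4 cells seeded the previous day, and plates were held 6 hr at 37 C. RARE-driven luciferase output was then read by luminescence.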

[13] = qHTS assay to identify small molecule antagonists of the estrogen related receptor signaling pathway with the pleiotropic PPARgamma coactivator (PGC) from Tox21 10K library (AID 1224841; call rule not given here; further: series mostly up to about 92 µM; actives are mostly falling curves and most rising ones were filed inactive; nearly all actives have a fitted effect of over 50% in size)
In short: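 In the PGC/ERR line, DMSO solutions of test chemicals are pin-delivered to 2,000 cells/well six hours after dispensing. Following eighteen hours' incubation, One-Glo reagent is added and luminescence recorded.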

[14] = qHTS assay to identify small molecule agonists of the estrogen related receptor signaling pathway with the pleiotropic PPARgamma coactivator (PGC) from Tox21 10K library (AID 1224842); further: nearly all actives have a fitted effect of over 15% in size
In short: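 PGC/ERR reporter cells (NTP line) were seeded 2,000 per well, rested 6 h at 37 C/5% CO2, then pin-dosed with compounds in DMSO for 18 h at 37 C; luciferase read by One-Glo luminescence after 30 min at room temperature.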
On the % scale 0 is the no-effect control and ±100 the full control effect.

O=C(O)c1ccc[n+]([O-])c1
inactive: Potency [1] | Potency [2] | outcome [3] | Potency [4] | Potency [5] | outcome [6] | outcome [7] | outcome [8]

NCC[C@H](O)C(=O)N[C@@H]1C[C@H](N)[C@@H](O[C@H]2O[C@H](CN)[C@@H](O)[C@H](O)[C@H]2O)[C@H](O)[C@H]1O[C@H]1O[C@H](CO)[C@@H](O)[C@H](N)[C@H]1O
inactive: activation [1] 7.2% [at 0.29 µM] | activity change, negative = cytotoxicity [2] 9.63% [at 0.29 µM] | viability change, negative = cytotoxic [4] 0.879% [at 0.349 µM] | activity change, negative = inhibition [5] -1.73% [at 0.435 µM] | viability change, negative = cytotoxic [6] 2.17% [at 0.349 µM] | activity change, negative = cytotoxicity [7] 3.03% [at 0.349 µM] | activity, negative = inhibition [9] -4.74% [at 0.349 µM] | activation [10] 1.57% [at 0.349 µM] | viability change, negative = cytotoxic [8] 1.22% [at 0.349 µM]

Nc1cc(C(Cl)=C(Cl)Cl)c(S(N)(=O)=O)cc1S(N)(=O)=O
inactive: Potency [1] | Potency [2] | outcome [3] | Potency [4] | Potency [5] | outcome [7] | outcome [8]

CC(C)(C)CC(C)(C)N
active: Potency [1] 2.12 µM
inactive: Potency [2] | outcome [3] | Potency [4] | Potency [5] | outcome [6] | outcome [7] | outcome [8]

CCCCc1ccc(N)cc1
inactive: Potency [1] | Potency [2] | Potency [4] | Potency [5] | outcome [6] | outcome [7] | Potency [9] | Potency [10] | outcome [8]

C=CCOCC(O)CS(=O)(=O)O (stereo not given)
inactive: Potency [1] | Potency [2] | outcome [3] | Potency [4] | Potency [5] | outcome [7] | Potency [9] | Potency [10] | outcome [8]

NC(=O)c1ncn([C@@H]2O[C@H](CO)[C@@H](O)[C@H]2O)c1N
inactive: Potency [1] | Potency [2] | Potency [11] | Potency [12] | Potency [4] | Potency [5] | outcome [7] | Potency [9] | Potency [10] | outcome [8]

COc1cccc(Br)c1
inactive: Potency [1] | Potency [2] | outcome [3] | Potency [4] | Potency [5] | outcome [6] | outcome [7] | outcome [8] | Potency [13] | Potency [14]

COC(C(=O)O)c1ccccc1 (stereo not given)
inactive: Potency [1] | Potency [2] | outcome [3] | Potency [4] | Potency [5] | outcome [7] | Potency [9] | Potency [10] | outcome [8]

COc1cc(O)cc(O)c1
inactive: Potency [1] | Potency [2] | outcome [3] | Potency [4] | Potency [5] | outcome [7] | Potency [9] | Potency [10] | outcome [8]

CCOC(=O)[C@H](CCc1ccccc1)N[C@@H](C)C(=O)N1CCC[C@H]1C(=O)O
inactive: Potency [1] | Potency [2] | outcome [3] | Potency [4] | Potency [5] | outcome [6] | outcome [7] | outcome [8] | Potency [13] | Potency [14]

C1COCCO1
inactive: Potency [1] | Potency [2] | outcome [3] | Potency [4] | Potency [5] | outcome [6] | outcome [7] | outcome [8] | Potency [13] | Potency [14]

NS(=O)(=O)c1cc(C2(O)NC(=O)c3ccccc32)ccc1Cl (stereo not given)
inactive: Potency [1] | Potency [2] | outcome [3] | Potency [4] | Potency [5] | outcome [6] | outcome [7] | outcome [8]

CO
inactive: Potency [1] | Potency [2] | outcome [3] | Potency [4] | outcome [7] | Potency [9] | Potency [10] | outcome [8] | Potency [13] | Potency [14]

CCCCCCCCCCCl
inactive: Potency [1] | Potency [2] | outcome [3] | Potency [4] | Potency [5] | outcome [6] | outcome [7] | outcome [8] | Potency [13] | Potency [14]

Nc1ncnc2c1ncn2Cc1c(F)cccc1Cl
inactive: Potency [1] | Potency [2] | outcome [3] | Potency [4] | Potency [5] | outcome [6] | outcome [7] | outcome [8] | Potency [13] | Potency [14]

O=C(O)CCNC(=O)c1ccc(N=Nc2ccc(O)c(C(=O)O)c2)cc1
active: Potency [5] 30.9 µM
inactive: Potency [1] | Potency [2] | outcome [3] | outcome [7] | Potency [9] | Potency [10] | outcome [8]

CC(C)CCCC(C)NCCC(C)C (stereo not given)
inactive: Potency [1] | Potency [2] | outcome [3] | Potency [4] | Potency [5] | outcome [6] | outcome [7] | outcome [8] | Potency [13] | Potency [14]

NC(=O)c1c(Cl)cccc1Cl
inactive: Potency [1] | Potency [2] | outcome [3] | Potency [4] | Potency [5] | outcome [7] | Potency [10] | outcome [8] | Potency [13] | Potency [14]

CCC(C(=O)NC(N)=O)c1ccccc1 (stereo not given)
inactive: Potency [1] | Potency [2] | outcome [3] | Potency [4] | Potency [5] | outcome [6] | outcome [7] | outcome [8] | Potency [13] | Potency [14]

CC1CCN(CCCC(=O)c2ccc(F)cc2)CC1
inactive: Potency [1] | Potency [2] | outcome [3] | Potency [4] | outcome [6] | outcome [7] | Potency [9] | Potency [10] | outcome [8] | Potency [13] | Potency [14]

CSc1ccc(C=O)cc1
inactive: Potency [1] | Potency [2] | Potency [11] | Potency [4] | Potency [5] | outcome [6] | outcome [7] | outcome [8]

Cc1ccc(Nc2ccc(O)c3c2C(=O)c2ccccc2C3=O)cc1
inactive: Potency [1] | Potency [2] | outcome [3] | Potency [4] | Potency [5] | outcome [7] | Potency [9] | Potency [10] | outcome [8]

C#CC(O)CCCCC (stereo not given)
inactive: Potency [1] | Potency [2] | outcome [3] | Potency [4] | Potency [5] | outcome [7] | Potency [9] | Potency [10] | outcome [8]

C1CCCCCCCCCCC1
inactive: activation [1] 0.57% [at 15.8 µM] | activity change, negative = cytotoxicity [2] 1.49% [at 15.8 µM] | activity change, negative = cytotoxicity [3] -2.08% [at 19 µM] | viability change, negative = cytotoxic [4] 0.43% [at 19 µM] | activity change, negative = inhibition [5] -7.22% [at 23.6 µM] | viability change, negative = cytotoxic [6] -17.1% [at 19 µM] | activity change, negative = cytotoxicity [7] -6.25% [at 19 µM] | viability change, negative = cytotoxic [8] 11% [at 19 µM] | activation [14] 0.749% [at 19 µM]
